# Test results published in ChEMBL document CHEMBL3433997, “St. Jude Leishmania screening dataset” (2016).
# Assays:
# Assay type in all cases: functional
# [1] = target: Solute carrier family 2, facilitated glucose transporter member 1 (Homo sapiens) (UniProt P11166); assay: ST_JUDE_LEISH: Cytotoxicity at 2uM final concentration against transgenic Leishmania Mexicana promastigotes LmGLUT1 that are glucose transport deficient and complemented with the human glucose transporter GLUT1. Activity is measured by DNA content using SYBR green in vitro
# [2] = target: Hexose transporter 1 (Plasmodium falciparum) (UniProt O97467); assay: ST_JUDE_LEISH: Cytotoxicity at 2uM final concentration against transgenic Leishmania Mexicana promastigotes LmPfHT that are glucose transport deficient and complemented with the Plasmodium falciparum hexose transporter. Activity is measured by DNA content using SYBR green in vitro
# [3] = target: Glucose transporter (Leishmania mexicana) (UniProt O61059); assay: ST_JUDE_LEISH: Cytotoxicity at 2uM final concentration against transgenic Leishmania Mexicana promastigotes LmGT2 that are glucose transport deficient and complemented with the L. Mexicana glucose transporter 2. Activity is measured by DNA content using SYBR green in vitro
# Sequence of Solute carrier family 2, facilitated glucose transporter member 1 (Homo sapiens) (P11166 whole entry): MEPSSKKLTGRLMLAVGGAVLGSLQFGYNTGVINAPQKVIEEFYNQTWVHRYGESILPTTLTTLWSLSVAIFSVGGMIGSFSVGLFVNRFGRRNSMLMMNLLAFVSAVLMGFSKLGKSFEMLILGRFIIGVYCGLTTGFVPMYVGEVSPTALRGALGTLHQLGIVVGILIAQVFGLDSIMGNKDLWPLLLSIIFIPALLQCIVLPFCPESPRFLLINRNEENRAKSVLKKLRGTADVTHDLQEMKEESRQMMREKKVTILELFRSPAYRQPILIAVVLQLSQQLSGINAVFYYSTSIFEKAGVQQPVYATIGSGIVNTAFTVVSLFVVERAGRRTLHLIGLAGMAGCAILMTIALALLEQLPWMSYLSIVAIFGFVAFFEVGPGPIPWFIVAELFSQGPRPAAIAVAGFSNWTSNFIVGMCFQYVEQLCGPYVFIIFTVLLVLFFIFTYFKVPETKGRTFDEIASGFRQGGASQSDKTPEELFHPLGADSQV
SMILES,inhibition [1],inhibition [2],inhibition [3]
Cc1cccc2nc(-c3ccc(-c4ccc(NC(=O)C(=O)c5cccn5C)cc4)cc3)[nH]c12,5.06%,1.84%,0.5%
Cc1cccc2nc(-c3ccc(-c4ccc(CN5CCC(CO)CC5)cc4)s3)[nH]c12,3.72%,2.43%,0.87%
COc1ccc2nccc([C@@H](O)CN3CCC(NC(=O)c4cc5c(F)cc(F)cc5[nH]4)CC3)c2n1,87%,84.1%,85.4%
Oc1ccc(Br)cc1C(O)CNCc1ccccc1OCc1ccccc1 (stereo not given),2.85%,3.54%,2.87%
Cc1cccc2nc(-c3ccc(-c4ccc(NC(=O)Nc5ccsc5)cc4)s3)[nH]c12,5.12%,5.23%,4.39%
CC1(C)N=C(N)N=C(N)N1c1ccccc1,3.26%,3.47%,1.32%
CC1(C)CCNc2cc(NC(=O)c3ccc(-c4ncccc4C(F)(F)F)cc3)ccc21,2.63%,1.14%,0.73%
N#Cc1cccc(Nc2nccc(Nc3ccc(Oc4ccccc4)cc3)n2)c1,6.87%,5.4%,0.2%
Cn1cnc(CCNC(=O)c2cccc(-c3csc(-c4nc5ccccc5[nH]4)c3)c2)c1,-1.62%,-0.39%,-0.89%
CN(Cc1ccc(-c2ccc(C(F)(F)F)cc2)cc1)C(=O)Cn1c(CCc2cccc(F)c2F)cc(=O)c2ccc(OCC3CCCN3C)cc21 (stereo not given),3.87%,3.45%,4.42%
CCC(=O)Nc1ccc(C(O)CN2CCC3(C=Cc4ccccc4O3)CC2)cc1 (stereo not given),3.61%,2.65%,1.63%
Cc1c(F)cc(C(=O)NC2CC2)cc1-c1ccc2c(c1)c(C)nn2S(=O)(=O)c1cccs1,4.6%,3.16%,2.8%
Cc1ccc2[nH]c3c(NCCCN(C)C)ncnc3c2c1,-1.63%,-0.22%,-0.28%
CCNc1cc(C(=O)N[C@@H](Cc2ccccc2)[C@H](O)CNC2CCCC2)cc(N2CCCC2=O)c1,3.87%,3.77%,3.46%
COC(=O)CCCCCOc1cc(Cc2cnc(N)nc2N)cc(OC)c1OC,-0.5%,-5.95%,0.35%
Cc1cc(-c2cc(Cl)ccc2Cl)no1,-2.71%,0.03%,-0.72%
CCC[C@@H]([C@@H](CC1CCCCC1)C(=O)N[C@H](C(=O)Nc1nccs1)[C@H](C)O)N(O)C=O,1.07%,1.35%,2.03%
COc1ccccc1N=C1SC(=Cc2cn(CC(=O)N3CCCc4ccccc43)c3ccccc23)C(=O)N1C1CCCCC1,2.84%,0.47%,-1.37%
O=c1[nH]c2ccc(Nc3nccc(NCCc4ccccc4)n3)cc2[nH]1,1.91%,4.94%,5.12%
Cc1cc(NC(=O)c2cccs2)ccc1OC1CCN(Cc2ccc(C#N)cc2)CC1,-0.77%,1.49%,-0.42%
CN1CCN(c2cccc(NC(=O)c3ccc(-c4ccc(C#N)cc4)cc3)c2)CC1,8.25%,3.32%,5.96%
N#Cc1ccc2c(c1)CCN(CCC1CCC(NC(=O)/C=C/c3cc(Br)cs3)CC1)CC2 (stereo not given),5.26%,2.93%,-0.56%
CCCCOC(=O)C1=C(C)NC2=C(C(=O)CC(c3ccc(OC)c(OC)c3)C2)C1c1ccc(O)cc1 (stereo not given),10.4%,1.48%,3.3%
CCCc1c(C(=O)OCC)c2cc(O)ccc2n1-c1ccc(OC)cc1,5.29%,6.77%,4.32%

SMILES,inhibition [1],inhibition [2],inhibition [3]
O=C(Nc1ccc(F)cc1)c1ccc(C(=O)NC2CCN(CC3CCCCC3)CC2)cc1,19.2%,16.6%,11.7%
Oc1ccc(C=NNC(S)=Nc2cccc3ccccc23)c(O)c1,4.86%,4.96%,2.47%
O=c1[nH]nc(-c2ccc(N3CCCC3)c([N+](=O)[O-])c2)c2ccccc12,2.71%,3.31%,4.21%
CN1CCCC(CN2CCN(Cc3cccc(-c4ccc(-c5nc6cc(F)ccc6[nH]5)cc4)c3)CC2)C1 (stereo not given),2.66%,1.97%,1.35%
O=C(NC1CCN(CCN2CCc3ccccc3CC2)CC1)c1ccc(-c2ccc(C(F)(F)F)cc2)cc1,5.74%,9.69%,4.56%
COc1ccc2ncc(F)c(CCN3CCC(CNC(=O)C(=O)c4c[nH]c5ccccc45)CC3)c2n1,6.8%,7.49%,1.37%
Cc1cccc(CNc2nc(C)cc(N[C@@H](CC(C)C)C(=O)NCCOc3ccccc3)n2)c1,4.29%,5.38%,2.08%
COc1ccc(CN(C)CCCc2ccc(NC(=O)Cc3ccc4nc(-c5ccccc5)ccc4c3)cc2)cc1OC,19.3%,11.1%,6.65%
O=C(/C=C/c1ccc(Cl)c(Cl)c1)NCCCCCN1CCC(NC(=O)Nc2ccc(F)c(Cl)c2)CC1,3.93%,4.82%,6.8%
COc1cccc(-c2cc(C(=O)Nc3ccc4[nH]c(-c5ccccc5)nc4c3)[nH]n2)c1,4.77%,3.14%,1.09%
COc1ccc2nc3cc(Cl)ccc3c(NCCN3CCN(C)CC3)c2c1,4.56%,3.95%,3.79%
COCC(=O)N(Cc1ccccc1-c1cccc(CNCc2ccc3c(c2)OCO3)c1)C1CCN(Cc2ccccc2)CC1,0.4%,1.22%,1.77%
COc1cc(OC)cc(-c2nn(-c3ccc([N+](=O)[O-])cc3Cl)c(=S)n2Cc2ccco2)c1,-1.56%,-0.65%,2.4%
COc1cccc2cc(C(=O)N[C@@H](CC(C)C)C(=O)N[C@H](/C=N/N(C)C(=O)OC(C)(C)C)CC(=O)OC(C)(C)C)oc12,2.84%,3.79%,3.79%
COc1cc2nc(N3CCN(c4nc(N)c5cc(OC)c(OC)cc5n4)CC3)nc(N)c2cc1OC,5.24%,4.56%,4.05%
O=C(N[C@H]1CCN(Cc2ccc(OCCCN3CCCCC3)cc2)C1)c1ccc(Oc2ccccc2)cc1,72.1%,19.9%,13.7%
CC(=O)N(C)/N=C/[C@H](CCc1ccccc1)NC(=O)[C@H](CC(C)C)NC(=O)c1cccc(OCCN2CCOCC2)c1,9.6%,9.59%,8.5%
CCn1c(-c2nonc2N)nc2c(-c3cccc(NC(=O)Nc4ccc(Cl)cc4)c3)ncc(OCCCN)c21,1.03%,0.62%,1.46%
COc1cccc(C2CCCN(CCCCNC(=O)c3ccc(NC(=O)c4ccc(Cl)cc4)cc3)C2)c1 (stereo not given),2.97%,4.25%,3.02%
COc1cc(Nc2nccc(N3CCC(NC(=O)Nc4cccc(C(C)=O)c4)C3)n2)cc(OC)c1OC (stereo not given),2.52%,2.96%,3.92%
Nc1cc(-c2ccc3c(N)nccc3c2)ccc1Cl,4.64%,2.75%,1.32%
CC(C)[C@H](NC(=O)c1ccc(O)c(-c2ccc(Cl)c(Cl)c2)c1)C(=O)NC1CCCCCC1,0.48%,0.52%,-4.76%
CCCCCCN(CCCCCC)CC(O)c1cc(-c2ccc(Cl)cc2)nc2c(C)cc(C)cc12 (stereo not given),8.61%,6.85%,8.75%
CN1CCN(Cc2cc3cc(NC(=O)/C=C/c4cccc(Cl)c4)ccc3s2)CC1,0.65%,0.04%,-0.14%

SMILES,inhibition [1],inhibition [2],inhibition [3]
OCC1CCN(Cc2ccc(-c3cccc(-c4nc5ccccc5[nH]4)c3)cc2)CC1,1.15%,1.08%,3.83%
CCc1c(CCNCCCCCCNCCc2ccc(Br)cc2)ccc(OC)c1OC,36.3%,10.9%,103%
CCOc1ccc(-c2nc(NC(=O)CS(=O)(=O)c3ccccc3)sc2C)cc1,2.75%,2.62%,1.8%
O=C(N[C@@H](Cc1ccccc1)C(=O)NC1CCCc2ccccc21)c1ccc(O)c(-c2cccc(C(F)(F)F)c2)c1 (stereo not given in full),-3.38%,-1.1%,-1.61%
Oc1ccc(CCCNc2nc(NCc3cccc4ccccc34)nc(NC3CCNCC3)n2)cc1,-0.36%,3.07%,2%
CC[C@H](NC(=O)c1c(CCCN2CCN(c3ccccc3)CC2)c(-c2ccccc2)nc2cc(O)ccc12)c1ccccc1,7.88%,6.19%,10.9%
CC(=O)N1N=C(c2ccc(F)cc2)Sc2c1nc(-c1ccccc1)n2C(C)=O,8.6%,7.94%,8.7%
CC(C)CNC(=O)c1ccnc(-c2ccc(CNCCCc3ccccc3)cc2)c1,2.32%,3.19%,2.74%
Cc1ccc2c(O)c([N+](=O)[O-])c(O)nc2c1,-1.72%,1.03%,1.6%
CCCCC(CC)C(=O)C(NC(=O)[C@H](CSC(c1ccccc1)(c1ccccc1)c1ccccc1)NC(=O)OC(C)(C)C)C(=O)OC (stereo not given in full),3.84%,3.76%,3.51%
CCCCCCCOc1ccc(NC(=O)Nc2ccc(Cn3ncc(N4CCCNCC4)c(Cl)c3=O)cc2)cc1,-2.91%,-0.57%,-1.59%
O=C(Nc1ccc(C(F)(F)F)cc1)NC1CCN(c2ccnc3ccccc23)C1 (stereo not given),8.02%,7.55%,7.55%
Cc1ccc2nc(C)n(C3CCN(C(=O)Cc4ccccc4C)CC3)c2c1,5.4%,8.18%,4.9%
c1ccc(CNCc2cccc(-c3ccc(-c4nc5ccccc5[nH]4)s3)c2)cc1,4.03%,3.45%,3.41%
Cc1nc(-c2cccc(Nc3nccc(NCC(O)c4cccc(F)c4)n3)c2)cs1 (stereo not given),-0.89%,-0.36%,-3.57%
O=C(NCCCCCN1CCC(c2c[nH]c3ccccc23)CC1)Nc1ccc(I)cc1,11%,5.79%,9.45%
Cc1cccc2nc(-c3cccc(-c4cccc(CN5CCN(c6ccncc6)CC5)c4)c3)[nH]c12,1.34%,0.76%,0.37%
c1ccc2[nH]c(-c3ccc(-c4ccc(CN5CCN(CCN6CCOCC6)CC5)cc4)cc3)nc2c1,11.2%,12.4%,4.36%
COc1ccc(-c2cc(-c3nc4cc(CN)ccc4[nH]3)c(=O)n(C)c2)cc1OC,0.63%,0.83%,-0.74%
COc1ccc2nccc([C@@H](O)CN3CCC(NCc4ccc5c(c4)oc(=S)n5C)CC3)c2c1,2.25%,5.5%,1.46%
O=C(c1ccccc1F)N(Cc1ccc(Cl)cc1)c1ccccn1,6.82%,7.84%,9.29%
Cc1cc(-c2ccnc(Nc3cccc(C#N)c3)n2)cc(C)c1O,13.8%,16%,7.83%
